# Values without a mark were called inactive.
# Experiments:
# Assay in all cases: log2 ratio of Biotin-Ahx-Ub-VS probe labelling (fragment/DMSO); higher = less target engagement (more negative = stronger competition), active = hit call of the paper (q ≤ 0.05, log2 ratio ≤ -1)
# Conditions in all cases: compound concentration: 200 uM; treatment time: 3 h
# USP19 = target: T1, USP19 (UniProt O94966)
# T1 sequence (whole entry): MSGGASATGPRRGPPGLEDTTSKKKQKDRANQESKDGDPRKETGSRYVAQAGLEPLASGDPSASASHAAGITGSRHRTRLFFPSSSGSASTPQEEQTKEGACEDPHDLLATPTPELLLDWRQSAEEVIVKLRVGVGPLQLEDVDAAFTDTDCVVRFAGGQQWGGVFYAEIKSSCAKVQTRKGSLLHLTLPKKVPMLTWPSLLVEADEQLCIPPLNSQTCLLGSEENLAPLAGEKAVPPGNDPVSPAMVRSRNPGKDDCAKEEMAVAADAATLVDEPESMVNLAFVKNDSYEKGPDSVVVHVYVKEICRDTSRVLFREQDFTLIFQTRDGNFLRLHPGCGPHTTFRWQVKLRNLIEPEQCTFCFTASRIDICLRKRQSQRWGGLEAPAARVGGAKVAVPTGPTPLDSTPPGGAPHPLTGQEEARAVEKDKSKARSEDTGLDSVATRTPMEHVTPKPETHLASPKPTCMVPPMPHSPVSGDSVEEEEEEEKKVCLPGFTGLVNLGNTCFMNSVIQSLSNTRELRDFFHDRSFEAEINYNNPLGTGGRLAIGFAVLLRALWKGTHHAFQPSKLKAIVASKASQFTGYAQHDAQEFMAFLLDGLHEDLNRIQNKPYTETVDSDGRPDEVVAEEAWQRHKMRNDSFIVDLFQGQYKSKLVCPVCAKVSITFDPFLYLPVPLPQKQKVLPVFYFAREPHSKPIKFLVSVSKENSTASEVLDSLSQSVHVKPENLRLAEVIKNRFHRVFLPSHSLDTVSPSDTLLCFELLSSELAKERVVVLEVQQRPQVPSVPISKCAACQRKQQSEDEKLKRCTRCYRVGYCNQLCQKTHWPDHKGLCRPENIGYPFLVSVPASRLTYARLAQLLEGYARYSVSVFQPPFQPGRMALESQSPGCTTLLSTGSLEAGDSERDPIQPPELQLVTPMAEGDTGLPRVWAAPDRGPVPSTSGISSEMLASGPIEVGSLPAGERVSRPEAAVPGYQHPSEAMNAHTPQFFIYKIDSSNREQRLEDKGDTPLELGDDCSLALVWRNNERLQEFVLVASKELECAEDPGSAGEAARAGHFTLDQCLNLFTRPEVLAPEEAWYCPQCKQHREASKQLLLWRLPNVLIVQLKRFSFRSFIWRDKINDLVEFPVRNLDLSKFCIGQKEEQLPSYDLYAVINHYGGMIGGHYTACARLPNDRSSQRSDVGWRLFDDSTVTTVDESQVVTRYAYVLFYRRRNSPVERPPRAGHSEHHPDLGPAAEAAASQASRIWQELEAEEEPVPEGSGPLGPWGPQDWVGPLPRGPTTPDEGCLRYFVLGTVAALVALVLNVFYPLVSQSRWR
# Method in brief: (§1)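 HEK293T lysate (495 µg per sample, in Tris/CHAPS/IGEPAL buffer with protease inhibitors) was exposed in triplicate for 3 h to fragment at 200 µM or to vehicle, then to Biotin-Ahx-Ub-VS at 0.5 µM final for 1 h. Labelled DUBs were enriched on NeutrAvidin, digested with LysC and trypsin, and analysed by diaPASEF LC-MS/MS. Spectronaut label-free quantities were normalised to the global median, and values are average log2 ratios of fragment over vehicle from an unpaired t-test. Only proteins with ≥2 unique peptides were used.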
# USP22 = target: T2, USP22 (UniProt Q9UPT9)
# T2 sequence (whole entry): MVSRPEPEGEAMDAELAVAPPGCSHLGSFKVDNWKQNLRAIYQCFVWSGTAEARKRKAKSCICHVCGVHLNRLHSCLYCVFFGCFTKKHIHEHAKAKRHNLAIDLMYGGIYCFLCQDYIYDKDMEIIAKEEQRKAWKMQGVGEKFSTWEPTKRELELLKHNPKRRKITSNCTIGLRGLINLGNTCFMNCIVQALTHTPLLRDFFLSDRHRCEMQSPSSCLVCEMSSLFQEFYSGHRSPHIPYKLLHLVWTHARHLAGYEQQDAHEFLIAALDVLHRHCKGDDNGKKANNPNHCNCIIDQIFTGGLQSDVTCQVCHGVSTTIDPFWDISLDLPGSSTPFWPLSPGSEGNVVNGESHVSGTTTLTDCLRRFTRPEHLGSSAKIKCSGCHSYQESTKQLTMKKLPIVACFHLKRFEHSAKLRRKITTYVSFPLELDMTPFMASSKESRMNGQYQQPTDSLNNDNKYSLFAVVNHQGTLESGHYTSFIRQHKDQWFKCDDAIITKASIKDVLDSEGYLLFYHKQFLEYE
# Method in brief: as §1
# USP24 = USP24 (UniProt Q9UPU5)
# Chain of USP24 (Q9UPU5 whole entry): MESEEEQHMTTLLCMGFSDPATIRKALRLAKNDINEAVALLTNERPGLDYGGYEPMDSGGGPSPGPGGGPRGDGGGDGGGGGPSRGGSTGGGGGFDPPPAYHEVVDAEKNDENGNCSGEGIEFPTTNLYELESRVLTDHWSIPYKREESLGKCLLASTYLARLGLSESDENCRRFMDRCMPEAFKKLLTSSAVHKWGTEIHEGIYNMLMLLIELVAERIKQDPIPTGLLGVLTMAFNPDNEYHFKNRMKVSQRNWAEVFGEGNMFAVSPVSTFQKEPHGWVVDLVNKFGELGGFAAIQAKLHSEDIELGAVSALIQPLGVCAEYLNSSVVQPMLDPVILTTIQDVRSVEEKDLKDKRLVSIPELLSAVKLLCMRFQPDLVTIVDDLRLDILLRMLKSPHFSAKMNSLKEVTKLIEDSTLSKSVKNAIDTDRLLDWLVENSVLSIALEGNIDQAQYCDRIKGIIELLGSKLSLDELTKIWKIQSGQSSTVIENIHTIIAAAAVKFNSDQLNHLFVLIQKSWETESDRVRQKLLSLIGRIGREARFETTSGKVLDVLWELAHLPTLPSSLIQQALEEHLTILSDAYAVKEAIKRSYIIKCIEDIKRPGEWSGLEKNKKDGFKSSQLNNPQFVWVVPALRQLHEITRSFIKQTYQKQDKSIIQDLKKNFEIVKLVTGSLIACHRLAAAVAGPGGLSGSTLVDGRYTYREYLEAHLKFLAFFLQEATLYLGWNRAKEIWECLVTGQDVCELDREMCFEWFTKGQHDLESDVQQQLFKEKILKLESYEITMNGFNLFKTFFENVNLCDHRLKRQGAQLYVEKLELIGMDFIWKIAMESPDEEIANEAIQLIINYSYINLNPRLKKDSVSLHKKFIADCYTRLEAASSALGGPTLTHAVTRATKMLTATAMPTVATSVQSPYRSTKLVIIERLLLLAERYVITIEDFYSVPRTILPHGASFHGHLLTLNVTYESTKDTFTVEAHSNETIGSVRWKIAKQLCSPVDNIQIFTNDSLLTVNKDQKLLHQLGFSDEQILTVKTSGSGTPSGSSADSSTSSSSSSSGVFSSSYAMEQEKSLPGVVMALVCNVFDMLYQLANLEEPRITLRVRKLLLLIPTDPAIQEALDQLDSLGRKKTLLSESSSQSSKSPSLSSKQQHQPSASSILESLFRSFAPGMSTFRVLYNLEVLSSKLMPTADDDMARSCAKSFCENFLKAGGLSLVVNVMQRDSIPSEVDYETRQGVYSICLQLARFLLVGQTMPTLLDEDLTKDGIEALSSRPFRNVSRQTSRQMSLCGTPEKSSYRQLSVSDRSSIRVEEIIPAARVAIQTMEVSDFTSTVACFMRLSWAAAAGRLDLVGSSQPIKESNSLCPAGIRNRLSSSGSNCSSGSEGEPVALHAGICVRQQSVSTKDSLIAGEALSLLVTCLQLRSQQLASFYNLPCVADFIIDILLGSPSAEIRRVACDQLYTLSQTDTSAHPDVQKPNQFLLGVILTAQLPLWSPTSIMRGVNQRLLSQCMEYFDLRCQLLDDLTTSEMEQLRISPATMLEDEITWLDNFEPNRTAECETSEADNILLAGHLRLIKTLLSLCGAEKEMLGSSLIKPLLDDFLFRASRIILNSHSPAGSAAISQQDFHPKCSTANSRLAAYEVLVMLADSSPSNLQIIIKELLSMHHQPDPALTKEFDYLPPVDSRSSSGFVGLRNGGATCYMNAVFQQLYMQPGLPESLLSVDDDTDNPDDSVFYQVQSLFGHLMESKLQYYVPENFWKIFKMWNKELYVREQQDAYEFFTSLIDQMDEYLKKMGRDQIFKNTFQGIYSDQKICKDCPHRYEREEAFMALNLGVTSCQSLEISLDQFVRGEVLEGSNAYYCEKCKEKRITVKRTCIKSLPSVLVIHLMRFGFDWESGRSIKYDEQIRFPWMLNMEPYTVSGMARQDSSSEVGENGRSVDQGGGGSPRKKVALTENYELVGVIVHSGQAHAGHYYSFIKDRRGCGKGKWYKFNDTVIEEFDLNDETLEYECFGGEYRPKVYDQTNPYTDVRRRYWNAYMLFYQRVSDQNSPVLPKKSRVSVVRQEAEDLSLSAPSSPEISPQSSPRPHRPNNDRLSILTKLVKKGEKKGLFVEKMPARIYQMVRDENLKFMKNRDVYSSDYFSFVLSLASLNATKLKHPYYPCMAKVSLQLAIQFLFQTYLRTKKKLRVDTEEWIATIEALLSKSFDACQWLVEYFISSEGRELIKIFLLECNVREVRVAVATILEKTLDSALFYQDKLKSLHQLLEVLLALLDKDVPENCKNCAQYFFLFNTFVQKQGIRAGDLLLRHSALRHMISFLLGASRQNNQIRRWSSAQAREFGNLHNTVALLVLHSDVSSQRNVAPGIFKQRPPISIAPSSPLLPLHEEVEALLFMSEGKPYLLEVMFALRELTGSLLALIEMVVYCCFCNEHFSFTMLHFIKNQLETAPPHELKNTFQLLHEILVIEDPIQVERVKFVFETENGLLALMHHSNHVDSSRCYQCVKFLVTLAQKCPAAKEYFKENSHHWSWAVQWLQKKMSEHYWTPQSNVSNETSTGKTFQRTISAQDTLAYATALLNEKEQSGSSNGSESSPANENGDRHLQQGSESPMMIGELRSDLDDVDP
# Method in brief: as §1
# USP25 = target: T3, USP25 (UniProt Q9UHP3)
# T3 sequence (whole entry): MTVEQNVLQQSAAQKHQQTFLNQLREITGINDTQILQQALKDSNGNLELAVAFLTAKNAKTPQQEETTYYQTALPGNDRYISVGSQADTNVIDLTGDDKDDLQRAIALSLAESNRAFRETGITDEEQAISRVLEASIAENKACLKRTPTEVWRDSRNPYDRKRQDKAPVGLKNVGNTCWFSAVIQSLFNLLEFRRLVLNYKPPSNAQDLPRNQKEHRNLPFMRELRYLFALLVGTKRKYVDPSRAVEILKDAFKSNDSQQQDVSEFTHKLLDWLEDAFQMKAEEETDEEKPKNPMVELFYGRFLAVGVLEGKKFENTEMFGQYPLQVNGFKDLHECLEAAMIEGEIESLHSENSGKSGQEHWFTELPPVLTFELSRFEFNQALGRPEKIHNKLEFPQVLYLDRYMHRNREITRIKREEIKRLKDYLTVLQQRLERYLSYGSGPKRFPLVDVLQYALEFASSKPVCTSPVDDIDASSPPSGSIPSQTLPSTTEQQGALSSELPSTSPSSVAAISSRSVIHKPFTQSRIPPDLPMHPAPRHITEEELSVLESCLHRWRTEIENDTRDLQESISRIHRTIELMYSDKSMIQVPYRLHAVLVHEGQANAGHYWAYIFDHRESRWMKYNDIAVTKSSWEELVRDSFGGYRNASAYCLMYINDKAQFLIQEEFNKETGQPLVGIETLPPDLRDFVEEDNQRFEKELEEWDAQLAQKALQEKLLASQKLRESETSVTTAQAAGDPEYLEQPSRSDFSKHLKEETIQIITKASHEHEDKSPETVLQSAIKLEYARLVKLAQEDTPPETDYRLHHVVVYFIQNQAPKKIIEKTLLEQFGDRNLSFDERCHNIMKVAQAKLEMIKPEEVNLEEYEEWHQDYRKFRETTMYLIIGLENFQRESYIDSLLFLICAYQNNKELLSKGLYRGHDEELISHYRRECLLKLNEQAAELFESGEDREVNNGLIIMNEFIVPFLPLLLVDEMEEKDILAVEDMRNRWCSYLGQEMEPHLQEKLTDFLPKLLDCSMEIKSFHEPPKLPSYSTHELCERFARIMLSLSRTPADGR
# Method in brief: as §1
# USP28 = target: T4, USP28 (UniProt Q96RU2)
# T4 sequence (whole entry): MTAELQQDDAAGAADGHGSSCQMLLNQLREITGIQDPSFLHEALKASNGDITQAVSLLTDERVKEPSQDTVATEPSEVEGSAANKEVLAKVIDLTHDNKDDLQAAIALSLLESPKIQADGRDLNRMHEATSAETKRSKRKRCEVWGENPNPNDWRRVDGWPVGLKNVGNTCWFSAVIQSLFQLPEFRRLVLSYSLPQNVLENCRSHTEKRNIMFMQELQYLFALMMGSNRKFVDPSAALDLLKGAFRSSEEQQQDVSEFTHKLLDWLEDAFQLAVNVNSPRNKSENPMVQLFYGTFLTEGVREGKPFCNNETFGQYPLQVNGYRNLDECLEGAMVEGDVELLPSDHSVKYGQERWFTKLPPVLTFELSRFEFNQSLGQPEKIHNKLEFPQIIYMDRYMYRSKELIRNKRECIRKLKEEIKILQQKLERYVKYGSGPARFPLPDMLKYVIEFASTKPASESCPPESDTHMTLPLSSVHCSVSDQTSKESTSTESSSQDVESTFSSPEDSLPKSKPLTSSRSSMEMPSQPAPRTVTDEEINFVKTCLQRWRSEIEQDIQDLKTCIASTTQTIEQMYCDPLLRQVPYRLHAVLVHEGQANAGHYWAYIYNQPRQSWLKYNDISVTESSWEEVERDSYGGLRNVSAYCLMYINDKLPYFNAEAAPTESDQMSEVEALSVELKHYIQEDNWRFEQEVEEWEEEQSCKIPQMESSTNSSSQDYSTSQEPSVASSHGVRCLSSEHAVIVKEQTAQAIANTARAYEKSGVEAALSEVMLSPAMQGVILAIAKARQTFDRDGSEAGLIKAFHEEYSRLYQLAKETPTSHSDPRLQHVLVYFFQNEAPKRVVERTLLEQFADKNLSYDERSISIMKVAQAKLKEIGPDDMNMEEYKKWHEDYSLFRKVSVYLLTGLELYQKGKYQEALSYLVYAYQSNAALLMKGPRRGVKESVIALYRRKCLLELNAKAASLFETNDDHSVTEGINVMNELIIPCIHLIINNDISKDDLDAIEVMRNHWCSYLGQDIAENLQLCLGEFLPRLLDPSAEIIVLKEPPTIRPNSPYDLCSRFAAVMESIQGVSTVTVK
# Method in brief: as §1
structure (smiles),measurement,setting,value
O=C(CCl)N1CCc2sccc2C1,log2 ratio of Biotin-Ahx-Ub-VS probe labelling,USP19,-1.19 (active)
same,log2 ratio of Biotin-Ahx-Ub-VS probe labelling,USP22,-0.23
same,log2 ratio of Biotin-Ahx-Ub-VS probe labelling,USP24,-1.31 (active)
same,log2 ratio of Biotin-Ahx-Ub-VS probe labelling,USP25,-1.13 (active)
same,log2 ratio of Biotin-Ahx-Ub-VS probe labelling,USP28,-0.791

# — the supplement of paper PMC11732987, “Enantioselective OTUD7B fragment discovery through chemoproteomics screening and high-throughput optimisation” (Communications Chemistry, 2025)
